High-throughput results: PubChem, National Center for Advancing Translational Sciences (NCATS)
Coupling enz: coupling enzyme interference in Giardia aldolase counter-screen. coupling enzyme system counterscreen, AmpLite Red fluorescence. activity change, negative = inhibition, % at 58.2 µM, hits read low. 290,000 compounds, 0.67% hits; in the data active = activity change below about -30%
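First, compound is pin-transferred into glyceraldehyde-3-phosphate coupling-enzyme reagent at 57.5 uM final and held 10 min at RT. Next, substrate, coupling system and AmpLite Red are added. After 20 min RT, fluorescence (525/598 nm) is read.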
USP1-UAF1 inh: inhibitors of human USP1/UAF1 deubiquitinase; recombinant USP1/UAF1, Ub-Rhodamine cleavage fluorescence; Potency, µM (series often up to 57.1 µM), actives largely listed as inhibitors; 390,000 compounds, 0.23% hits; AID 743255; active = well fitted inhibition curve with a large enough effect; inconclusive = small, poorly fitted or top-dose-only effect; inactive = no such curve, though single readings can be large or run the other way; note: nearly all actives have a fitted effect of over 60% in size
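High-throughput fluorogenic screen: 1nM USP1/UAF1 complex, Ub-Rho substrate 150nM final, 50mM HEPES pH 7.8 with 0.5mM EDTA, 0.1 mg/ml BSA, 1mM TCEP and 0.01% Tween-20.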
KCNH2 WT inh: inhibitors of human wildtype KCNH2 potassium channel. Q12809. U2OS, BacMam KCNH2, thallium flux FluxOr; stronger effect = lower value. activity change, % at 1.84 µM. 340,000 compounds, 0.37% hits. AID 720551;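 active = maximum activity change below -70%; inconclusive = maximum activity change between -70% and -50%; inactive = maximum activity change above -50%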
Target sequence (Q12809 whole entry, looked up): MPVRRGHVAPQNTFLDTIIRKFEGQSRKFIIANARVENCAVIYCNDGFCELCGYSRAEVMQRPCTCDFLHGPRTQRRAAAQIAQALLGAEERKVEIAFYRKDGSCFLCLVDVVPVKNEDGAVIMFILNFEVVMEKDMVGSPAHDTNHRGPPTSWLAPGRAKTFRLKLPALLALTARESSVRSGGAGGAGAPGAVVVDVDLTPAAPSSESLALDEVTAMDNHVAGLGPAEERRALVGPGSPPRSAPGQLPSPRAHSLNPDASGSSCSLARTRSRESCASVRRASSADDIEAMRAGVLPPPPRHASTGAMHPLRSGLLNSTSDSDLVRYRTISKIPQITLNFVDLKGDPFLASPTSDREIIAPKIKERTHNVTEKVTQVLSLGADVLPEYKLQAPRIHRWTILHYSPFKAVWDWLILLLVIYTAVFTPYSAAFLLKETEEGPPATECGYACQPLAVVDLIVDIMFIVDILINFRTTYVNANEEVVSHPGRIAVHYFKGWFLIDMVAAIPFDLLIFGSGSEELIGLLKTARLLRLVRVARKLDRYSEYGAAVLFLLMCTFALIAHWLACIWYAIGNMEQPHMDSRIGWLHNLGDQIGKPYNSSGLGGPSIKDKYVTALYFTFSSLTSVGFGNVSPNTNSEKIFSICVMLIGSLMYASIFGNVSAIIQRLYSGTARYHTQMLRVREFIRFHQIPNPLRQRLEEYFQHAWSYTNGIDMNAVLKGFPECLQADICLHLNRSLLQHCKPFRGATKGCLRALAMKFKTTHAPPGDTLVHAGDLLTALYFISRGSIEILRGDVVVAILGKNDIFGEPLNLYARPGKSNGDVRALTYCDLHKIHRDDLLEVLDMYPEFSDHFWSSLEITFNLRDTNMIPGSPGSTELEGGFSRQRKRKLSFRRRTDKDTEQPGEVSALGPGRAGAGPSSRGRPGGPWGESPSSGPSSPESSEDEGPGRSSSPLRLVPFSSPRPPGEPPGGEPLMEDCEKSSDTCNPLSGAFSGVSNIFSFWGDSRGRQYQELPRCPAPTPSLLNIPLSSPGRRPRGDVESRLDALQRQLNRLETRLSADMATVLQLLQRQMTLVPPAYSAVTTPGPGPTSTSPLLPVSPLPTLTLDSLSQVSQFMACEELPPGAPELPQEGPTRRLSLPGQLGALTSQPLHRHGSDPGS
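U2OS cells were transduced with wild-type KCNH2 virus (2.03 x 10^8 / mL) for 4 h at room temperature, then cultured overnight at 37 C. Thallium flux was read with FluxOr dye. Rate constants were normalized to DMSO controls.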
KCNH2 3.1 inh: KCNH2 3.1 (human) potassium channel inhibition; activity change, % (tested at about 1.8 µM); 340,000 compounds, 0.95% hits; U2OS KCNH2 3.1, thallium flux FluxOr; stronger effect = lower value; AID 720553;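 active = maximum activity change below -70%; inconclusive = maximum activity change from -70% to -50%; inactive = maximum activity change above -50%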;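 note: thallium influx rate constant from kinetic fluorescence after stimulation buffer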
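U2OS cells transduced with KCNH2 3.1 mutant virus (1.77 x 10^8 /mL, 4 h), plated overnight at 37 C, loaded 45 min with FluxOr dye plus Red40 quencher. Thallium flux rate constant from kinetic reads after stimulation buffer, normalised to controls.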
Giardia kill: Giardia lamblia killing; 340,000 compounds, 0.15% hits; Giardia lamblia trophozoite viability; activity change, % at 7.66 µM, hits read low; in the data active = activity change below about -80%; inconclusive = between about -30% and that limit;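 note: parasites exposed to compound for two days anaerobically before the ATP read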
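Killing of trophozoites was scored by loss of ATP luminescence after a 48 hrs anaerobic exposure to compounds at 37 deg C, using 100 cells per well.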
Numbers stand for hits; – = inactive; ? = inconclusive; · = not tested or not shown. Compounds with a hit are over-represented: about 1.7% of the library has one in this group of screens.

SMILES	Coupling enz	USP1-UAF1 inh	KCNH2 WT inh	KCNH2 3.1 inh	Giardia kill
CCN(C(=O)CN1CCCCCC1)c1c(N)n(Cc2ccccc2)c(=O)[nH]c1=O	·	–	–	–	–
CCOC(=O)c1c(OCC)[nH]c2c1cc(O)c1ccccc12	-49	?	–	–	–
Cn1nnnc1SCC(=O)NC1CCCCC1	–	–	–	–	–
c1ccc2c(c1)nc(NCc1ccc3c(c1)OCO3)n2CCN1CCOCC1	–	–	–	–	–
O=C(O)c1cc(Cl)c(Cl)cc1C(=O)N1CCCC1	–	–	–	–	-91
O=c1c2ccccc2cnn1-c1nc2ccccc2[nH]1	–	–	–	–	-91
O=C(CSc1nnc(COc2ccccc2)o1)c1ccccc1	–	–	–	-99	–
COc1ccc(CN(Cc2ccccc2)C(=O)c2cccc(C#N)c2)cc1COc1ccc(NC(C)=O)cc1	·	·	·	·	–
COc1ccc2c(c1)C1=C(CC2)C(c2ccc(C)cc2)NC(=S)N1 (configuration not stated)	–	–	–	–	–
CCOc1ccccc1N(C)C(=O)Cn1nc(Cc2ccncc2)c2ccccc2c1=O	·	–	·	·	·
Cc1ccccc1NC(=O)c1c(NC(=O)c2ccncc2)sc2c1CCC(C(C)(C)C)C2 (configuration not stated)	·	–	·	·	·
COc1ccc2c(c1)c1c(c(=O)n(Cc3ccccc3)c(=O)n1Cc1ccccc1)n2C	·	–	·	·	·
COc1ccc2nc(N3CCCCC3)c(C#N)cc2c1	-33	–	–	–	–
Cc1ccc(-n2cccn2)c(CN2CCCC(C(=O)c3sccc3C)C2)c1 (configuration not stated)	–	–	–	–	–
COc1ccc(NC(=O)c2sc3cc(C(F)(F)F)cnc3c2-c2cccs2)cc1	–	–	–	-92.2	–
Cc1cc(C)n(C2CC(=O)N(c3ccccc3)C2=O)n1 (configuration not stated)	–	–	–	–	–
COCCn1c(N)c(C(=O)OCc2ccccc2)c2nc3ccccc3nc21	-37	–	–	–	–
CN(C(=S)Nc1ccc(Oc2ccccc2)cc1)c1ccc(O)cc1	-50.0	–	–	–	–
C=C[C@@H]1[C@@H](C)[C@H](C)C(=O)C([C@H](O)C(C)C)[C@@H]1C (some centres not stated)	–	·	·	·	–
Cc1cccc(NC(=O)COC(=O)CN2C(=O)C3CCCCC3C2=O)c1C (configuration not stated)	·	–	–	–	·
Cc1cccc(COCC(Cc2ccccc2)N2CCN(C(=O)c3ccc(C(F)(F)F)cc3)CCC2=O)c1 (configuration not stated)	–	?	–	–	–
Nc1ccc2c(c1)OCCOCCOCCOCCOCCO2	-49.5	?	–	–	–
c1ccc(Nc2nc(NCc3ccco3)nc3nccnc23)cc1	·	·	·	·	–
CCOc1ccc2nc(Cl)c(C3CC(c4ccco4)=NN3S(=O)(=O)c3ccccc3)cc2c1 (configuration not stated)	–	–	–	-71	–
Cc1cc(-c2ccccc2)nc2c(Br)c(C(=O)O)nn12	·	?	–	-82	–
SMILES	Coupling enz	USP1-UAF1 inh	KCNH2 WT inh	KCNH2 3.1 inh	Giardia kill
CCN1C(=O)[C@H]2[C@@H](c3ccc(C)cc3)N3C(=O)N(c4cccc(Br)c4)C(=O)[C@@]3(C)[C@H]2C1=O	·	–	–	-80.1	–
O=C(CSc1nc2ccccc2c(=O)n1Cc1ccco1)N1CCCCCC1	–	–	–	-81	–
Cc1ccc(NCCC(=O)c2cccc([N+](=O)[O-])c2)c(C)c1	–	–	–	?	–
CCN(CC)CCN(C(=O)/C=C/c1cccs1)c1nc2ccc(C)cc2s1	·	–	-148	-99	–
COc1cc(O)cc(OC)c1OC	-33	·	·	·	·
Brc1ccc2c(c1)OCCOCCOc1cc(Br)ccc1OCCOCCOCCO2	–	–	-87.7	-95.7	–
COc1cc(/C=C2\Oc3cc(O)ccc3C2=O)ccc1O	–	28µM	–	–	–
COC(=O)CC[C@@H](C(=O)O)N1C(=O)c2ccccc2C1=O	–	–	–	–	–
Nc1ccc(-c2c3ccc(=O)cc-3oc3cc(O)ccc23)cc1C(=O)O	–	22.4µM	–	–	–
COc1cccc(C(=O)Nc2ccccc2OCc2cc(=O)n3ccccc3n2)c1	·	–	·	·	·
Cc1ccc2[nH]c(=O)c(CN(Cc3ccccc3)Cc3nnnn3Cc3ccco3)cc2c1	·	·	·	·	–
COc1ccc(C(=O)C2CCCN(Cc3cccn3-c3nccs3)C2)cc1OC (configuration not stated)	–	–	–	?	–
COc1ccc(C2C(C(=O)/C=C/c3ccco3)=C(O)C(=O)N2CCN2CCOCC2)cc1 (configuration not stated)	–	–	–	–	–
O=C(/C=C/c1ccc(Cl)cc1)Nc1nc(-c2cccs2)ns1	·	–	·	·	·
O=C(/C=C/c1ccccc1)CC(=O)c1ccccc1	·	–	–	-86.0	–
Brc1ccc(CNc2nc3ccccc3n2CCN2CCCCC2)cc1	–	–	–	–	-83
CCOC(=O)c1nn(-c2ccccc2)c(=O)cc1SC(C)CC (configuration not stated)	–	–	–	–	–
CN1CCN(c2ccc(Cl)cc2NC(=O)/C=C/c2cccc(F)c2)CC1	–	–	?	-70.3	–
COC(=O)c1[nH]c2cc(OC)ccc2c1NC(=O)CCN1CCN(c2ccccc2)CC1	–	–	–	–	–
COc1ccccc1NC(=O)CN1CCN(Cc2ccccc2)CC1	–	–	–	–	–
CCOC(=O)C1=C(C)NC(=O)C1CC(=O)Nc1ccccc1 (configuration not stated)	-42	·	·	·	·
COC(=O)c1c(C)sc(-c2c(-c3ccc4c(c3)OCCO4)[nH]c3c2c(=O)n(C)c(=O)n3C)c1O	·	–	·	·	·
CCOC(=O)C1C(=O)CC(C)(O)C(C(=O)OCC)C1/C=C/c1ccccc1 (configuration not stated)	–	–	–	-106.0	–
CCC(=O)NC1=C(Nc2ccc(N)cc2)C(=O)c2ccccc2C1=O	–	?	–	–	–
COc1ccc(Cn2ccc3nc(C)c(C(=O)N4CCN(c5ccc(OC)cc5)CC4)cc3c2=O)cc1	·	–	·	·	·
CC1=C(C#N)C(c2ccoc2)C(C(=O)OCc2ccccc2)=C(N)S1 (configuration not stated)	–	–	–	–	–
Cc1cccc([C@@H]2[C@@H]3C(=O)N(Cc4ccccc4)C(=O)[C@@H]3[C@]3(C)C(=O)N(c4cccc(Cl)c4)C(=O)N23)c1	–	–	–	-73.8	–
CC(Nc1cc(N2CCN(S(=O)(=O)N(C)C)CC2)ccc1[N+](=O)[O-])c1ccccc1 (configuration not stated)	-34.0	–	–	–	–
CCN(CC)CCCNC(=O)c1c2c(nc3ccccc13)C(=O)N(C1CCCCC1)C2	·	–	·	·	·
